Consider eight compounds from PubChem BioAssay (NCI).

Holding throughout (test): NCI-60 one-dose screen, 48 h (100 = growth as untreated, 0 = no growth, -100 = all killed)
One test relates to NCI-H226 lung. The note with it: 10 µM.
Another test has as its system NCI-H322M lung. The note with it: 10 µM.
In the next test the test system is HOP-62 NSCLC. The conditions noted are these: 10 µM.
Another test deals with NCI-H460 lung. The conditions noted are these: 10 µM.
The next test has as its system A549/ATCC NSCLC. The conditions noted are these: 10 µM.
Another test relates to DU-145 prostate. The note with it: 10 µM.
Another test relates to SF-268 CNS. The conditions noted are these: 10 µM.
The test system of another test is SF-295 CNS. The note with it: 10 µM.
The subject of the next test is SF-539 CNS. The conditions noted are these: 10 µM.
A further test relates to M14 melanoma. The note with it: 10 µM.
Another test relates to HCT-15 colon. The note with it: 10 µM.
Another test relates to HT29 colon. The note with it: 10 µM.
The next test has as its system SNB-75 CNS. The note with it: 10 µM.
The test system of a further test is SNB-19 CNS. The note with it: 10 µM.
The test system of the next test is U251 CNS. The conditions noted are these: 10 µM.
Another test deals with PC-3 prostate. The note with it: 10 µM.
The next test concerns SK-MEL-5 melanoma. The conditions noted are these: 10 µM.
The subject of another test is UACC-62 melanoma. The conditions noted are these: 10 µM.
In another test the test system is SK-MEL-28 melanoma. The note with it: 10 µM.
The next test relates to HL-60(TB) leukemia. The conditions noted are these: 10 µM unless noted.

This is part of a sample that, as a whole, favours compounds with a hit. Of some 83,000 tested, about 20% had one in any assay.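 Plates (96-well) were seeded with cells, treated with compound at one concentration, and incubated for 48 hours before percent growth was determined.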 Calls of active or inactive are those of the source. Rule for the calls: active = growth percent below 10; inactive = the rest.

For the compound `O=C(/C=C/c1ccc(F)cc1)c1nc2ccccc2n1Cc1ccc(F)cc1`, the growth is -35.7% (active) in the test on NCI-H226 lung; 40.5% (inactive) with NCI-H322M lung; -1.76% (active) with HOP-62 NSCLC; 6.65% (active) in the test on NCI-H460 lung; 27.2% (inactive) with A549/ATCC NSCLC; 18.4% (inactive) in the test on DU-145 prostate. For the same compound, the growth is 16.2% (inactive) in the test on SF-268 CNS; -10.9% (active) with SF-295 CNS; -63.5% (active) in the test with SF-539 CNS; -3.51% (active) in the test on M14 melanoma; -61% (active) in the test on HCT-15 colon; -30.5% (active) with HT29 colon. In addition, the growth with SNB-75 CNS was 20.6% (inactive); in the test with SNB-19 CNS, 13.8% (inactive); in the test on U251 CNS, -56.3% (active); in the test with PC-3 prostate, 8.29% (active); with SK-MEL-5 melanoma, 21.1% (inactive); with UACC-62 melanoma it was -41.7% (active). Besides, the growth was -15.8% (active) in the test on SK-MEL-28 melanoma and 6.99% (active) in the test with HL-60(TB) leukemia.

For the compound `CC1=C2C(=C[C@@](C)(COP(=O)(Oc3ccccc3)Oc3ccccc3)[C@@H]2O)C(=O)[C@@](C)(O)C12CC2`, the growth in the test on NCI-H226 lung was -63.9% (active); in the test on NCI-H322M lung, -59.5% (active); in the test with HOP-62 NSCLC it was -88.4% (active); in the test on NCI-H460 lung, -35.4% (active); in the test on A549/ATCC NSCLC it was -53.9% (active); in the test with DU-145 prostate, -96.3% (active). In addition, the growth with SF-268 CNS is -74.3% (active); in the test with SF-295 CNS it was -59% (active); in the test on SF-539 CNS, -99.1% (active); with M14 melanoma it was -22.9% (active); in the test on HCT-15 colon, -32.5% (active); with HT29 colon, -57.3% (active). In addition, the growth with SNB-75 CNS was -94% (active); in the test on SNB-19 CNS, -17.5% (active); in the test on U251 CNS, -43.4% (active); in the test with PC-3 prostate, -31% (active); in the test on SK-MEL-5 melanoma it was -99.2% (active); with UACC-62 melanoma it was -87.7% (active). In addition, the growth in the test on SK-MEL-28 melanoma is -88.1% (active).

As to `COc1ccc(/C=C/C(=O)c2nc3ccccc3n2Cc2ccc(Br)cc2)cc1`, the growth was 69.7% (inactive) in the test on NCI-H226 lung; 73.9% (inactive) in the test on NCI-H322M lung; 92.8% (inactive) in the test on HOP-62 NSCLC; 57.8% (inactive) with NCI-H460 lung; 74.6% (inactive) in the test on A549/ATCC NSCLC; 61.9% (inactive) in the test on DU-145 prostate. Further, the growth with SF-268 CNS was 68% (inactive); in the test on SF-295 CNS it was 81.9% (inactive); with SF-539 CNS, 78.3% (inactive); in the test on M14 melanoma it was 72.5% (inactive); with HCT-15 colon, 38.8% (inactive); in the test on HT29 colon, 64.9% (inactive). The growth in the test with SNB-75 CNS was 66.1% (inactive); in the test on SNB-19 CNS it was 74.4% (inactive); in the test on U251 CNS, 50.2% (inactive); with PC-3 prostate it was 57.4% (inactive); in the test with SK-MEL-5 melanoma, 83.3% (inactive); in the test with UACC-62 melanoma, 65% (inactive). Moreover, the values for the growth in the test on SK-MEL-28 melanoma and with HL-60(TB) leukemia were 85.9% (inactive) and 41.2% (inactive), respectively.

Consider `CC[C@]12C=CCN3CC[C@@]4(c5ccc(OC)cc5N(C)[C@H]4[C@@](O)(C(=O)OC)[C@@H]1OC(=O)CCC[P+](c1ccc(C)cc1)(c1ccc(C)cc1)c1ccc(C)cc1)[C@@H]32`, for which the growth is -77.4% (active) in the test with NCI-H226 lung; -98.4% (active) in the test with NCI-H322M lung; -81.6% (active) with HOP-62 NSCLC; -85.2% (active) in the test with NCI-H460 lung; -90.3% (active) in the test on A549/ATCC NSCLC; -78.5% (active) in the test with DU-145 prostate. The growth is -46.3% (active) in the test on SF-268 CNS; -89.1% (active) in the test with SF-295 CNS; -96.6% (active) in the test on SF-539 CNS; -85.3% (active) with M14 melanoma; -91% (active) with HCT-15 colon; -80.7% (active) in the test with HT29 colon. Moreover, the growth was -61.2% (active) with SNB-75 CNS; -97.3% (active) with SNB-19 CNS; -91.2% (active) in the test on U251 CNS; -83.3% (active) in the test on PC-3 prostate; -99.4% (active) in the test with SK-MEL-5 melanoma; -96.8% (active) in the test on UACC-62 melanoma. Also, the growth is -96.6% (active) in the test with SK-MEL-28 melanoma and -47.5% (active) in the test on HL-60(TB) leukemia.

On to `CC[C@]12C=CCN3CC[C@@]4(c5ccc(OC)cc5N(C)[C@H]4[C@@](O)(C(=O)OC)[C@@H]1OC(=O)CCCC[P+](C1CCCCC1)(C1CCCCC1)C1CCCCC1)[C@@H]32`, for which the growth is -22% (active) in the test on NCI-H226 lung; 16.1% (inactive) in the test on NCI-H322M lung; 9.52% (active) in the test with HOP-62 NSCLC; 5.27% (active) with NCI-H460 lung; 11.6% (inactive) in the test with A549/ATCC NSCLC; 9.57% (active) in the test on DU-145 prostate. The growth in the test on SF-268 CNS is -70.5% (active); in the test on SF-295 CNS it was -19.6% (active); with SF-539 CNS, -93.9% (active); with M14 melanoma, -83.5% (active); in the test with HCT-15 colon, 75.2% (inactive); in the test on HT29 colon, -24% (active). Moreover, the growth was -81.4% (active) with SNB-75 CNS; -71.1% (active) in the test on SNB-19 CNS; -87.9% (active) in the test with U251 CNS; 3.69% (active) in the test on PC-3 prostate; -96.1% (active) with SK-MEL-5 melanoma; -96.9% (active) in the test on UACC-62 melanoma. Further, the growth in the test with SK-MEL-28 melanoma was -86.5% (active); in the test on HL-60(TB) leukemia, -36.7% (active).

Turning to `CC[C@]12C=CCN3CC[C@@]4(c5ccc(OC)cc5N(C)[C@H]4[C@@](O)(C(=O)OC)[C@@H]1OC(=O)CCCC[P+](c1ccc(C)cc1)(c1ccc(C)cc1)c1ccc(C)cc1)[C@@H]32`, the growth is -78.6% (active) in the test with NCI-H226 lung; -97.6% (active) with NCI-H322M lung; -84% (active) in the test with HOP-62 NSCLC; -86.6% (active) in the test on NCI-H460 lung; -92.2% (active) in the test with A549/ATCC NSCLC; -84.5% (active) in the test with DU-145 prostate. Besides, the growth in the test on SF-268 CNS is -61.1% (active); in the test on SF-295 CNS, -91.8% (active); with SF-539 CNS it was -98.7% (active); in the test with M14 melanoma, -88.3% (active); with HCT-15 colon it was -90.1% (active); in the test on HT29 colon, -81.8% (active). Moreover, the growth was -87.6% (active) with SNB-75 CNS; -96.5% (active) in the test with SNB-19 CNS; -93.6% (active) in the test with U251 CNS; -73.2% (active) in the test with PC-3 prostate; -98.5% (active) in the test on SK-MEL-5 melanoma; -97.4% (active) in the test with UACC-62 melanoma. In addition, the growth in the test on SK-MEL-28 melanoma was -97.8% (active); in the test on HL-60(TB) leukemia it was -42.2% (active).

On to `CC12OOC(C)(OO1)C2CCC(=O)NCCNc1ccnc2cc(Cl)ccc12` (stereo not drawn), for which the growth in the test with NCI-H226 lung was 93.7% (inactive); in the test on NCI-H322M lung, 97.4% (inactive); in the test on HOP-62 NSCLC, 89.9% (inactive); in the test with NCI-H460 lung it was 101% (inactive); with A549/ATCC NSCLC, 119% (inactive); in the test with DU-145 prostate it was 104% (inactive). In addition, the growth was 95.6% (inactive) in the test with SF-268 CNS; 91.1% (inactive) in the test with SF-295 CNS; 102% (inactive) in the test on SF-539 CNS; 105% (inactive) in the test with M14 melanoma; 95.2% (inactive) in the test with HCT-15 colon; 105% (inactive) with HT29 colon. The growth in the test with SNB-75 CNS is 101% (inactive); in the test with SNB-19 CNS, 98.2% (inactive); in the test with U251 CNS, 110% (inactive); in the test on PC-3 prostate, 98% (inactive); with SK-MEL-5 melanoma, 93.9% (inactive); with UACC-62 melanoma it was 91.8% (inactive). The results for the growth in the test on SK-MEL-28 melanoma and in the test on HL-60(TB) leukemia were 104% (inactive) and 88.9% (inactive), respectively.

For the compound `CC1=C(CCC=O)C2=C(C)C3(CC3)[C@@](C)(O)C(=O)C2=C1`, the growth in the test with NCI-H226 lung is -61.5% (active); with NCI-H322M lung, -84.9% (active); in the test on HOP-62 NSCLC it was -62.7% (active); with NCI-H460 lung it was -42.6% (active); in the test with A549/ATCC NSCLC, -2.03% (active); in the test on DU-145 prostate, -100% (active). Moreover, the growth with SF-268 CNS was 6.81% (active); in the test with SF-295 CNS, -64.3% (active); with SF-539 CNS, -100% (active); with M14 melanoma, -56.8% (active); in the test with HCT-15 colon, -71.1% (active); in the test with HT29 colon, -56.1% (active). In addition, the growth was -96.9% (active) in the test on SNB-75 CNS; -100% (active) in the test with SNB-19 CNS; -99.6% (active) in the test with U251 CNS; -40.6% (active) in the test with PC-3 prostate; -100% (active) in the test with SK-MEL-5 melanoma; -96.5% (active) in the test on UACC-62 melanoma. Besides, the growth in the test with SK-MEL-28 melanoma is -99.3% (active).
